This is an account of results in the antibiotic and cytotoxicity screens of Wong et al. (2023).

The campaign covered roughly 39,000 compounds. About 1,500 (3.8%) were called active. This is one part of a sample in which actives are shown more often than they occur.

This assay concerns HSkMC (human skeletal muscle cells). The assay can be described thus: cytotoxicity call (relative viability < 0.9). The following applies: 10 µM.
Regarding `Nc1ncnc2c1c(I)cn2[C@H]1O[C@@H](CO)[C@@H](O)[C@@H]1O`, the cytotoxicity call was “inactive”.

Take `C[C@@H]1CN([C@H](C)CO)C(=O)c2cc(NC(=O)Nc3ccc(C(F)(F)F)cc3)ccc2O[C@H]1CN(C)Cc1ccccc1`: the cytotoxicity call is “active”.

`C[C@@H]1CN([C@@H](C)CO)C(=O)c2cccc(NC(=O)C3CC3)c2O[C@@H]1CN(C)Cc1ccc(C(=O)O)cc1`: the cytotoxicity call is “inactive”.

As to `C[C@@H]1CCCCO[C@H](CN(C)Cc2ccc(C(F)(F)F)cc2)[C@@H](C)CN([C@@H](C)CO)C(=O)c2cc(NC(=O)NC3CCCCC3)ccc2O1`, the cytotoxicity call is “inactive”.

Take `CCCCCCc1nc(-c2ccc(-c3ccc(Cl)c(Cl)c3)o2)cc2c1[Si](C(C)C)(C(C)C)OC2`: the cytotoxicity call is “active”.

Regarding `Cc1noc(C)c1S(=O)(=O)N(C)C[C@@H]1Oc2ccc(NC(=O)Cn3cnnn3)cc2C(=O)N([C@@H](C)CO)C[C@@H]1C`, the cytotoxicity call was “inactive”.

For `Cc1ccc2c(Cl)cc(Cl)c(O)c2n1`, the cytotoxicity call was “inactive”.

In the case of `C[C@@H]1CN([C@@H](C)CO)C(=O)c2cc(NC(=O)C3CCCCC3)ccc2O[C@@H](C)CCCCO[C@H]1CN(C)C(=O)Nc1ccccc1`, the cytotoxicity call is “inactive”.

For the molecule `C[C@@H]1CN([C@@H](C)CO)C(=O)c2cc(-c3cccc(C(=O)N(C)C)c3)cnc2O[C@@H]1CN(C)C(=O)Cc1ccccn1`, the cytotoxicity call is “inactive”.

`C=CC[C@@H](CC(=O)N(CCO)Cc1ccccc1)C(=O)N[C@@H](COC(=O)[C@H](CC=C)Cc1ccc(F)cc1)Cc1c[nH]c2ccccc12`: the cytotoxicity call was “active”.

Take `C[C@H]1CN([C@@H](C)CO)C(=O)c2cc(NS(=O)(=O)c3ccccc3)ccc2O[C@@H]1CN(C)S(=O)(=O)c1ccc(F)cc1`: the cytotoxicity call was “inactive”.

With `COc1ccc(NC(=O)N(C)C[C@H]2OCCCC[C@@H](C)Oc3ccc(NC(=O)c4ccccc4)cc3C(=O)N([C@H](C)CO)C[C@@H]2C)cc1`, the cytotoxicity call is “inactive”.

With `O=C(C[C@@H]1C=C[C@@H](NS(=O)(=O)c2ccccc2F)[C@@H](CO)O1)NCCCN1CCOCC1`, the cytotoxicity call was “inactive”.

As for `C[C@@H]1CN([C@@H](C)CO)C(=O)c2cc(NC(=O)Cc3ccccc3)ccc2O[C@H]1CN(C)Cc1ccc(Oc2ccccc2)cc1`, the cytotoxicity call was “inactive”.

In the case of `COc1cccc(NC(=O)N(C)C[C@H]2OCc3ccccc3-c3c(n(C)c4ccccc34)C(=O)N([C@@H](C)CO)C[C@H]2C)c1`, the cytotoxicity call was “inactive”.

With `NC(=S)N/N=C/c1ccncc1`, the cytotoxicity call is “inactive”.

Regarding `Cc1ccc(S(=O)(=O)Nc2ccc3c(c2)CC(=O)N([C@H](C)CO)C[C@@H](C)[C@@H](CN(C)Cc2ccc(C(F)(F)F)cc2)O3)cc1`, the cytotoxicity call is “active”.

On to `C[C@H](CO)N1C[C@H](C)[C@@H](CN(C)Cc2ccc(-c3ccccc3)cc2)Oc2ccc(NC(=O)Cc3cn(C)c4ccccc34)cc2C1=O`, for which the cytotoxicity call is “inactive”.

As for `C[C@@H]1CN([C@@H](C)CO)C(=O)c2cccc(NC(=O)Nc3ccc(F)cc3)c2O[C@@H]1CN(C)C(=O)Nc1ccc(C(F)(F)F)cc1`, the cytotoxicity call is “inactive”.

As for `O=C(C[C@@H]1C[C@@H]2c3cc(NS(=O)(=O)c4ccc(F)cc4)ccc3O[C@@H]2[C@@H](CO)O1)N1CCOCC1`, the cytotoxicity call was “inactive”.

`O=C(c1cc2n(n1)CCCO2)N1CC(O)C1`: the cytotoxicity call was “inactive”.

For the molecule `C[C@@H]1CN([C@H](C)CO)C(=O)Cc2cc(NC(=O)Nc3ccc(C(F)(F)F)cc3)ccc2O[C@@H]1CN(C)S(=O)(=O)c1ccc(Cl)cc1`, the cytotoxicity call is “active”.

For `C[C@H](CO)N1C[C@H](C)[C@H](CN(C)CC2CCCCC2)Oc2ccc(NC(=O)Cn3cnnn3)cc2C1=O`, the cytotoxicity call was “inactive”.

`COCC#Cc1ccc2c(c1)O[C@@H](CN(C)S(=O)(=O)c1ccc(F)cc1)[C@@H](C)CN([C@@H](C)CO)S2(=O)=O`: the cytotoxicity call was “active”.

Consider `Cc1ccc(S(=O)(=O)Nc2ccc3c(c2)CC(=O)N([C@@H](C)CO)C[C@@H](C)[C@@H](CN(C)Cc2ccc(-c4ccccc4)cc2)O3)cc1`, for which the cytotoxicity call was “active”.

Take `C[C@H](CO)N1C[C@H](C)[C@H](CN(C)S(C)(=O)=O)Oc2ccc(NC(=O)CCN3CCOCC3)cc2C1=O`: the cytotoxicity call was “inactive”.

Take `C[C@@H](NC(=O)C[C@H]1CC[C@@H](NC(=O)CN2CCOCC2)[C@@H](CO)O1)c1ccccc1`: the cytotoxicity call is “inactive”.

As to `C[C@H]1CN([C@@H](C)CO)C(=O)c2cccc(NC(=O)C3CCCCC3)c2O[C@H]1CN(C)Cc1ccc(Oc2ccccc2)cc1`, the cytotoxicity call is “inactive”.

In the case of `C[C@@H]1CN([C@H](C)CO)C(=O)Cc2cc(NC(=O)Cc3cn(C)c4ccccc34)ccc2O[C@H]1CN(C)Cc1ccc(C(F)(F)F)cc1`, the cytotoxicity call is “inactive”.

In the case of `COc1ccc(S(=O)(=O)Nc2ccc3c(c2)CC(=O)N([C@H](C)CO)C[C@H](C)[C@H](CN(C)Cc2ccc(-c4ccccc4)cc2)O3)cc1`, the cytotoxicity call was “inactive”.

`C[C@H]1CN([C@@H](C)CO)C(=O)c2cccc(NC(=O)Nc3ccccc3)c2O[C@H]1CN(C)Cc1ccc(C(=O)Nc2ccccc2N)cc1`: the cytotoxicity call is “active”.

With `C[C@@H]1CN([C@@H](C)CO)C(=O)c2cc(NC(=O)Nc3cccc4ccccc34)ccc2O[C@@H](C)CCCCO[C@H]1CN(C)C(=O)Nc1ccc2c(c1)OCO2`, the cytotoxicity call is “inactive”.

With `C[C@H](CO)N1C[C@H](C)[C@H](CN(C)C(=O)Nc2ccc3c(c2)OCO3)OCCCC[C@H](C)Oc2ccc(NC(=O)CCC(F)(F)F)cc2C1=O`, the cytotoxicity call was “inactive”.

As for `CC(C)NC(=O)N(C)C[C@@H]1OCCCC[C@H](C)Oc2ccc(NC(=O)Nc3ccc(C(F)(F)F)cc3)cc2C(=O)N([C@@H](C)CO)C[C@@H]1C`, the cytotoxicity call was “active”.

In the case of `O=C1CN(S(=O)(=O)Cc2ccccc2)C[C@@H]2[C@@H](c3ccc(C#Cc4cccc(F)c4)cc3)[C@H](CO)N12`, the cytotoxicity call is “active”.

`C[C@H](CO)N1C[C@H](C)[C@@H](CN(C)S(C)(=O)=O)Oc2ccc(NS(=O)(=O)c3cccs3)cc2CC1=O`: the cytotoxicity call was “inactive”.

Regarding `Cc1noc(C)c1S(=O)(=O)Nc1ccc2c(c1)C(=O)N([C@H](C)CO)C[C@H](C)[C@@H](CN(C)C(=O)NC(C)C)O2`, the cytotoxicity call is “inactive”.

On to `C[C@@H]1CN([C@H](C)CO)C(=O)c2cc(NC(=O)Nc3ccc(C(F)(F)F)cc3)ccc2O[C@@H]1CN(C)Cc1ccc(C(F)(F)F)cc1`, for which the cytotoxicity call was “active”.

As to `C[C@@H]1CCCCO[C@@H](CN(C)C(=O)Nc2cccc3ccccc23)[C@H](C)CN([C@@H](C)CO)C(=O)c2cc(NC(=O)NC3CCCCC3)ccc2O1`, the cytotoxicity call is “inactive”.

As to `C[C@H]1CN([C@@H](C)CO)C(=O)c2cc(NC(=O)Nc3cccc4ccccc34)ccc2O[C@@H]1CN(C)Cc1ccc(C(=O)O)cc1`, the cytotoxicity call was “inactive”.
